Experimental data reported in PubChem BioAssay (NCI).
Compounds without any hit were thinned out: in the full panel of roughly 83,000, 20% have a hit.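 Negative percent growth values reflect cell death: -40 means 40% of the cells present at the start died, and -100 means all died.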 Activity calls are given as the source filed them. The calls were made as follows: active = growth percent below 10; inactive = the rest.

Experiments:
Experiment in all cases: NCI-60 one-dose screen, 48 h (100 = growth as untreated, 0 = no growth, -100 = all killed)
NCI-H322M lung = settings: 10 µM
A549/ATCC NSCLC = settings: 10 µM
DU-145 prostate = settings: 10 µM
K-562 leukemia = settings: 10 µM
LOX IMVI melanoma = settings: 10 µM
MOLT-4 leukemia = settings: 10 µM
SR leukemia = settings: 10 µM
RPMI-8226 leukemia = settings: 10 µM
MDA-MB-468 breast = settings: 10 µM unless noted
NCI-H226 lung = settings: 10 µM
HOP-62 NSCLC = settings: 10 µM
NCI-H460 lung = settings: 10 µM
NCI-H522 lung = settings: 10 µM
SF-539 CNS = settings: 10 µM
M14 melanoma = settings: 10 µM
HCT-15 colon = settings: 10 µM
HT29 colon = settings: 10 µM
SNB-19 CNS = settings: 10 µM
U251 CNS = settings: 10 µM
PC-3 prostate = settings: 10 µM

Measured: growth

O=C(O)CCN1C(=O)/C(=C/C=C/c2ccc([N+](=O)[O-])o2)SC1=S
active: LOX IMVI melanoma -100% | MOLT-4 leukemia -20.4% | SR leukemia 0.111% | RPMI-8226 leukemia -19.3% | MDA-MB-468 breast -77.8%
inactive: NCI-H322M lung 31% | A549/ATCC NSCLC 10.4% | DU-145 prostate 26.3% | K-562 leukemia 11.1%

O=C1NC2C=CC=CC2/C1=C1/SC(=S)N(C2CC(=O)N(c3ccc(Br)cc3)C2=O)C1=O (stereo not given)
inactive: NCI-H226 lung 91.3% | NCI-H322M lung 101% | HOP-62 NSCLC 99.2% | NCI-H460 lung 100% | NCI-H522 lung 68.7% | A549/ATCC NSCLC 99% | DU-145 prostate 97.5% | K-562 leukemia 55.1% | SF-539 CNS 93.6% | M14 melanoma 103% | HCT-15 colon 59.3% | HT29 colon 98.1% | SNB-19 CNS 93.9% | U251 CNS 91.4% | PC-3 prostate 76.6% | LOX IMVI melanoma 33.8% | MOLT-4 leukemia 70.5% | SR leukemia 67.9% | RPMI-8226 leukemia 50% | MDA-MB-468 breast 84.2%

CCC(c1cccc(O)c1)C(CC)c1cccc(O)c1 (stereo not given)
inactive: MDA-MB-468 breast 24.1%

Cn1cc(-c2nnc(N)nc2-c2c[nH]c3ccccc23)c2cc(Br)cnc21
inactive: NCI-H226 lung 17.9% | NCI-H322M lung 65.2% | HOP-62 NSCLC 50.6% | NCI-H460 lung 42.3% | NCI-H522 lung 15.1% | A549/ATCC NSCLC 55.1% | DU-145 prostate 77% | K-562 leukemia 15.1% | SF-539 CNS 50.2% | M14 melanoma 25.1% | HCT-15 colon 25.4% | HT29 colon 35.6% | SNB-19 CNS 66.6% | U251 CNS 45.5% | PC-3 prostate 45.7% | RPMI-8226 leukemia 26.6%
active: LOX IMVI melanoma -75.6% | MOLT-4 leukemia 2.48% | SR leukemia 8.61% | MDA-MB-468 breast -3.61%

Cc1ccc2c(c1)C(=O)/C(=C/c1ccc([N+](=O)[O-])cc1)S2
inactive: NCI-H226 lung 52.2% | NCI-H322M lung 105% | HOP-62 NSCLC 92% | NCI-H460 lung 92.5% | NCI-H522 lung 82.5% | A549/ATCC NSCLC 99.6% | DU-145 prostate 104% | K-562 leukemia 69.9% | SF-539 CNS 96.6% | M14 melanoma 97.3% | HCT-15 colon 96.2% | HT29 colon 79.1% | SNB-19 CNS 92.4% | U251 CNS 77.8% | PC-3 prostate 94.5% | LOX IMVI melanoma 105% | MOLT-4 leukemia 107% | SR leukemia 100% | RPMI-8226 leukemia 65.2% | MDA-MB-468 breast 84%

Cc1cc2c(-c3nc4ccccn4c3N)c(O)c(O)cc2c(O)c1-c1c(C)cc2c(-c3nc4ccccn4c3N)c(O)c(O)cc2c1O
active: MDA-MB-468 breast -2.1%

COc1cc(C2CC(c3ccc(Oc4ccc(Cl)cc4)cc3)=NN2c2nc(-c3ccc(Cl)cc3)c(C#N)c(N3CCOCC3)n2)cc(OC)c1OC (stereo not given)
inactive: NCI-H226 lung 90.4% | NCI-H322M lung 98% | HOP-62 NSCLC 98.9% | NCI-H460 lung 107% | NCI-H522 lung 92.4% | A549/ATCC NSCLC 97.9% | DU-145 prostate 106% | K-562 leukemia 97.5% | SF-539 CNS 95.7% | M14 melanoma 99% | HCT-15 colon 95.7% | HT29 colon 106% | SNB-19 CNS 102% | U251 CNS 102% | PC-3 prostate 92% | LOX IMVI melanoma 80.6% | MOLT-4 leukemia 105% | SR leukemia 88.5% | RPMI-8226 leukemia 104% | MDA-MB-468 breast 107%

COc1cccc(O)c1/C=C1\SCc2cc3c(OC)cccc3[o+]c21
inactive: NCI-H226 lung 98.2% | NCI-H322M lung 103% | HOP-62 NSCLC 105% | NCI-H460 lung 127% | NCI-H522 lung 102% | A549/ATCC NSCLC 108% | DU-145 prostate 114% | K-562 leukemia 106% | SF-539 CNS 98% | M14 melanoma 106% | HCT-15 colon 111% | HT29 colon 113% | SNB-19 CNS 101% | U251 CNS 114% | PC-3 prostate 97.9% | LOX IMVI melanoma 103% | MOLT-4 leukemia 112% | SR leukemia 98% | RPMI-8226 leukemia 107%

COc1ccc(C(=O)COc2ccc(NC(=O)Nc3ccc(Cl)c(C(F)(F)F)c3)cc2)cc1
active: NCI-H226 lung 4.95% | NCI-H522 lung -43.2% | HCT-15 colon 8.56% | PC-3 prostate 8.96% | LOX IMVI melanoma -60.5% | SR leukemia 7.72% | MDA-MB-468 breast -15.1%
inactive: NCI-H322M lung 36.3% | HOP-62 NSCLC 42.8% | NCI-H460 lung 25.5% | A549/ATCC NSCLC 18.5% | DU-145 prostate 47.3% | K-562 leukemia 37.5% | SF-539 CNS 33.7% | M14 melanoma 19% | HT29 colon 21.1% | SNB-19 CNS 21.9% | U251 CNS 24.3% | MOLT-4 leukemia 15.6% | RPMI-8226 leukemia 19.1%
